Assay outcomes deposited in PubChem by National Center for Advancing Translational Sciences (NCATS).
MBNL1 CUG block – qHTS Assay for Inhibitors of MBNL1-poly(CUG) RNA binding | AID 2675, 2010 | Potency, µM (series often up to 57.5 µM), without a hit: top-dose activity change, negative = inhibition, hits mostly inhibitors | Muscleblind-like protein 1 (Homo sapiens), Q9NR56 | actives 0.036% (n = 280,000) | TR-FRET MBNL1-His/biotin-(CUG)12 binding, 665/545 ratio; active = well fitted inhibition curve with a large enough effect in the signal ratio, with a control signal flat, not every such curve was filed as active; inconclusive = small, poorly fitted or top-dose-only effect, or effect the other way, or a change in a side signal; inactive = no such curve, though single readings can be large or run the other way; the % refers to the signal ratio; also: potency is read from the fitted curve at half-maximal effect; % is scaled to controls: 0 for no effect and ±100 for the full control effect
Target sequence (Q9NR56 whole entry, looked up): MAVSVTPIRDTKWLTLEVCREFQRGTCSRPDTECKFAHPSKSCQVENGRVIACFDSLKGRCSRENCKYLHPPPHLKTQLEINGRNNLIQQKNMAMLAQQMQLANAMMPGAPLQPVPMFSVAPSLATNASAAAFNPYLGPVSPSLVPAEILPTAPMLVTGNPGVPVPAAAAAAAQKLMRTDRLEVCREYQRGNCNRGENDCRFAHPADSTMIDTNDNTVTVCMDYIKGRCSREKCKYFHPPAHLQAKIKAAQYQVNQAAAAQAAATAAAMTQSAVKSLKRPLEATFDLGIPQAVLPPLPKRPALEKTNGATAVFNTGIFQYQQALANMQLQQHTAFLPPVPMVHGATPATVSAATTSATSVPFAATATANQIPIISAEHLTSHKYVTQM
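Ratiometric TR-FRET (665 over 545 nm, excitation 340 nm) tracks disruption of MBNL1-His/biotin-(CUG)12 complex after 60 min at room temperature, with compounds at 92 nM to 58 uM final.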
TCR act – Activators of T cell receptors: qHTS campaign; primary human leukocytes, anti-CD3, IL-2 HTRF, 48 h; Potency, µM (top dose mostly 9.22 µM), without a hit: top-dose activation of IL-2 secretion, actives largely listed as activators; 330,000 tested, under 10 active; also: % of control where 0% means no effect
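IL-2 release read by HTRF sandwich (Eu cryptate donor, d2 acceptor, 665 nm emission) after 48 hr exposure of primary human leukocytes to compound together with anti-CD3 beads in the absence of co-stimulatory signals.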
Glioma ERSR ind – qHTS for Inducers of the Endoplasmic Reticulum Stress Response (ERSR) in Human Glioma: qHTS; U87-MG GRP78 promoter luciferase reporter, 16 h; Potency, µM, for the others: at the top dose activation, actives largely listed as activators; actives 0.02% (n = 420,000); AID 602332, 2012; also: potency is read from the fitted curve at half-maximal effect; series mostly up to about 76 µM; % of control where 0% means no effect; nearly all actives have a fitted effect of over 35% in size
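Stably transfected U87-MG glioma cells carrying a GRP78-based luciferase sensor; 16 h compound incubation. Luminescence end-point read 10 min after Bright-Glo addition at room temperature.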
AT treatment – qHTS Assay for Identifying a Potential Treatment of Ataxia-Telangiectasia; AID 485349, 2010; Potency, µM (highest dose often 57.5 µM), without a hit: top-dose activation, hits mostly activators; F2112 A-T fibroblasts, KAP-1 phosphorylation AlphaLISA; neocarzinostatin DNA damage 30 min before lysis; actives 0.19% (n = 320,000); also: potency is read from the fitted curve at half-maximal effect; % of control where 0% means no effect; nearly all actives have a fitted effect of over 45% in size
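ATM-like activity read as KAP-1 phosphorylation via AlphaLISA donor/acceptor antibody pairs after lysis and 6 hr at 25C. Cells were ATM-null patient fibroblasts (F2112, hTERT), dosed 60 min, then exposed to the DSB inducer NCS for 30 min.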
Mito fusion act – qHTS Assay for Small Molecule Inhibitors of Mitochondrial Division or Activators of Mitochondrial Fusion | actives 0.23% (n = 320,000) | S. cerevisiae fusion-defective mutant growth rescue, CellTiterGlo 48 h | Potency, µM (titrated, usually from 46.1 µM), for the others: at the top dose growth rescue (activation), actives largely listed as activators | AID 485298, 2010; also: potency is read from the fitted curve at half-maximal effect; % of control where 0% means no effect; nearly all actives have a fitted effect of over 45% in size
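Temperature-sensitive fusion-defective S. cerevisiae (e.g. fzo1-1, mgm1-5) were grown with compound in YPEG medium (3% ethanol, 3% glycerol) for 48 hours at 37C. Growth rescue was measured as viability by CellTiterGlo luminescence after 10 minutes at ambient.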
ClpP mod – qHTS Assay for Activators of ClpP; purified B. subtilis ClpP, FRET peptide cleavage, 20 min; actives 1.9% (n = 340,000); Potency, µM (titrated, usually from 57.5 µM), for inactives: at the highest dose activity change, negative = active; active = well fitted falling curve with a large enough effect; inconclusive = small, poorly fitted or top-dose-only effect; inactive = no such curve, though single readings can be large or run the other way; also: potency is read from the fitted curve at half-maximal effect; the source files actives as falling curves though it sought activators and does not explain the sign; nearly all actives have a fitted effect of over 65% in size
Target sequence (P80244 whole entry, looked up): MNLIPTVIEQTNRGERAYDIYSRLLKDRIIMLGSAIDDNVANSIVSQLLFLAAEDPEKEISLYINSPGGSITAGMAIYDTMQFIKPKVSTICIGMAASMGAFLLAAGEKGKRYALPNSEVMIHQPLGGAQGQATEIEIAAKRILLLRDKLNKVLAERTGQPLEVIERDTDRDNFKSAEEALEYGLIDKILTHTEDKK
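Buffer: 100 mM Tris/HCl pH8, 100 mM KCl, 0.05% low protease BSA, 2.5% glycerol, 0.01% Tween-20. ClpP 10 microg/mL final; 20 min RT; delta FRET normalized to ADEP and DMSO controls.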
Active calls of the source: *; ? = inconclusive; / = no result given; ! = a repeat was not active; [ ] = remark or other dose. An excerpt weighted towards active compounds, which were near 1.8% of everything screened. Unless noted, calls follow the shape of the dose curve; as a rule, active = well fitted curve in the direction sought with a large enough effect; inconclusive = small, poorly fitted or top-dose-only effect, or another doubt; inactive = no such curve, though single readings can be large; an effect the other way counts as inactive or inconclusive.

SMILES	MBNL1 CUG block	TCR act	Glioma ERSR ind	AT treatment	Mito fusion act	ClpP mod
CCOC(=O)c1c(-c2ccccc2)oc2ccc(OC)cc12	-1%	0%	-1%	18%	2%	10µM*
O=C(c1cccc(F)c1)N1CCC(N2CCOCC2)CC1	-10%	-3%	-4%	0%	1%	14µM*
CC(C)(C)n1ncc2c(=O)n(Cc3cccc(C(F)(F)F)c3Cl)cnc21	/	/	0%	/	/	/
CC1CCN(C(=O)c2ccccc2SCC(=O)NCC2CCCCC2)CC1	/	5%	-4%	7%	7%	22µM*
Cc1noc(C)c1-c1cc(NCCN2CCOCC2)ncn1	/	/	3%	/	/	/
CCCC(=O)Nc1ccc(C(=O)N/N=C/c2ccc([N+](=O)[O-])o2)cc1	?	-2%[46.1 µM]	-4%	-5%	0%	32µM*
COc1ccc(CCNC(=O)c2cnc3sc(N4CCCCC4)nn3c2=O)cc1OC	/	/	-2%	/	/	5%
CCOC(=O)c1[nH]c2cc3c(cc2c1NC(=O)CN1CCN(CCO)CC1)OCO3	13%	0%	-3%	2%	3%	25µM*
OC1(c2ccc3c(c2)CN(Cc2ccco2)CCO3)CCN(c2ccccc2F)CC1	/	/	1%	/	/	/
CCCNC(=O)CC(NS(=O)(=O)c1ccc(NC(C)=O)cc1)C(C)C (configuration not stated)	-5%	-17%	-4%	2%	-4%	-25%
Cc1ccccc1N(C)S(=O)(=O)c1nnc(NC(=O)c2ccccc2F)s1	5%	-2%	-6%	0%	5.6µM*	-3%
Cc1ccc(C)c(N2CCN(C(=O)Cn3c(-c4cccs4)cc4ccccc43)CC2)c1	/	/	1%	/	/	16µM*
COc1cc2ccccc2cc1C(=O)Nc1nccs1	12%	2%	5%	6%	-2%	-6%
CC(=O)C1=C(C)NC(SCC(=O)Nc2nc3ccccc3s2)=C(C#N)C1c1ccc(Cl)cc1 (configuration not stated)	?	3%[46.1 µM]	-2%	3%	?	-18%
CCOC(=O)c1cnc2ccc(OCC)cc2c1NCc1ccccc1OC	/	2%	-6%	11%	1%	22µM*
O=C1C=C(NC2CC2)C2(CCCCC2)O1	11%	2%	-1%	1%	1%	13µM*
CC(C)(C)NC(=O)c1ccc2nccnc2c1	16%	0%	4%	8%	-7%	-6%
COc1ccc2c(c1)CCc1cnc(-n3ncc(C(=O)N4CCN(CCO)CC4)c3C3CC3)nc1-2	/	/	0%	/	/	/
COC(=O)[C@@H]1CCCN1Cc1ccc2c(c1)CN(Cc1ccc3c(c1)CCO3)CCO2	/	/	-2%	/	/	/
Cc1ccc(CN2C(=O)C(Cc3ccccc3)Nc3ncnc(N4CCN(c5ccccc5)CC4)c32)cc1 (configuration not stated)	/	-5%	-5%	-10%	11µM*	2%
Cc1ccc(C(=O)NCCc2nnc3n2CCN(Cc2ccc4ccccc4c2)CC3)c(C)c1	/	/	2%	/	/	/
CCn1cnc2cc(NCc3cccc(OC)c3O)ccc21	-12%	/	5%	-5%	-3%	32µM*
COc1ccccc1CNc1ncnc2ccc(-c3cccc(NS(C)(=O)=O)c3)cc12	/	/	-7%	/	/	/
COc1cc(C=O)ccc1OCc1cccc(Br)c1	-15%	-1%[46.1 µM]	1%	6%	1%	25µM*
OC(CNCCC1C=Nc2ccccc21)Cn1c2ccc(Cl)cc2c2cc(Cl)ccc21 (configuration not stated)	/	0%[46.1 µM]	-14%	-13%	-42%	28µM*
SMILES	MBNL1 CUG block	TCR act	Glioma ERSR ind	AT treatment	Mito fusion act	ClpP mod
CCCOc1ccc(-c2nnn(CC(=O)N3CCCC(C)C3)n2)cc1 (configuration not stated)	-11%	11%	6%	40µM*	-5%	-2%
CSc1nc2nccc(-c3ccc4c(c3)OCO4)n2n1	?	-6%	1%	-1%	29%	/
COc1ccc(OC)c2c1CCC2=O	1%	1%[46.1 µM]	-5%	-7%	0%	32µM*
CN1CC2(Cc3c1ccc1ccccc31)C(=O)OC(C)(C)OC2=O	27%	3%	-5%	0%	-4%	14µM*!
CC(C)(C)c1ccc(OCC(=O)O/N=C(\N)c2ccncc2)cc1	/	-4%	3%	/	/	16µM*
O=C(CNc1cccc2ccccc12)c1ccc([N+](=O)[O-])cc1	?	-1%[46.1 µM]	-4%	-6%	-12%	5.6µM*
O=C(COc1ccccc1)NNC(=O)COc1ccc([N+](=O)[O-])cc1	10%	-3%	-6%	-1%	8%	/
O=S(=O)(c1cccc(F)c1)N1CCN(c2ncnc3scc(-c4ccc(F)cc4)c23)CC1	/	-2%	-2%	6%	13%	25µM*
c1ccc(C2Nc3ccccc3-c3nc4ccccc4n32)cc1 (configuration not stated)	4%	/	-5%	5%	-2%	61%
O=C(Nc1ccon1)c1cnc2sccn2c1=O	0%	-4%	1%	1%	0%	20µM*
Cc1cc(C)n(-c2cccc(C(=O)NCC3Cc4cccc(-c5ccccn5)c4O3)c2)n1 (configuration not stated)	/	/	-3%	/	/	/
Cc1c(CN2CCOc3c(O)cc(-c4nc5ccccc5s4)cc3C2)cnn1C	/	/	0%	/	/	/
O=C(Nc1ccccc1)c1ccccc1N=Cc1ccccc1O	10%[11.5 µM]	3%[46.1 µM]	-1%	3%	23%	35µM*
C=CCC1NCCc2c(Br)cccc21 (configuration not stated)	0%	10%	-5%	5%	-5%	/
CCN(CC)CC(=O)c1c(C)n(C)c2ccc(OC)cc12	/	/	-5%	/	/	-10%
N#Cc1nc(-c2cccc(Cl)c2)oc1NCc1cccnc1	11%	0%	3%	6%	14%	2.2µM*
Cc1ccc(S(=O)(=O)NC2c3cccc4cccc(c34)C2Sc2ncccn2)cc1 (configuration not stated)	7%	1%[46.1 µM]	-4%	-2%	14µM*	-1%
COCCCn1c(-c2ccc(OC)cc2)nc2nc3ccccc3nc21	?	/	/	3%	3%	/
O=C(C[n+]1ccc2ccccc2c1)c1ccc(O)c(O)c1	/	/	-4%	/	/	0%
